Source: PubChem
Most compounds without a hit are left out; they make up all but 4.8% or so of the library.
DAX1 inh-1: NR0B1 (DAX1) inhibition. P51843. HEK293 Gal4-DAX1 luciferase reporter, luminescence. inhibition, % at 6.75 µM. hit rate 0.99% among 340,000. AID 504766;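 active = inhibition above the mean over all tested compounds plus 3 SD, cut at about 4.2% in these data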;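 also: 0% = DAX1-transfected cells with DMSO and 100% = empty-vector control cells with DMSO; inhibition shows as a rise in luminescence from relieved DAX1 repression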
Target sequence (P51843 207-470 limits assumed): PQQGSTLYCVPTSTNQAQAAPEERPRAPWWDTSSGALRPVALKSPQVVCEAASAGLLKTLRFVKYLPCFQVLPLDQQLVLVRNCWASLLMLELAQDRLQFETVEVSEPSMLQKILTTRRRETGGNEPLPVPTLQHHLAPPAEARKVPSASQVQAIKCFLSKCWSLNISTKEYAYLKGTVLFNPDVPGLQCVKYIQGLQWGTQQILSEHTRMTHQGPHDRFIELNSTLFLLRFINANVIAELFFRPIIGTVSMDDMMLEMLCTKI
ssDAF-12 act: activates DAF-12 receptor from parasite S. stercoralis | activation, % at 6.8 µM | HEK293 ssDAF-12/GRIP1 lit1-tk-luc reporter, luminescence; % of 3 µM dafachronic acid response | hit rate 1% among 370,000;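 active = activation above the mean over all tested compounds plus 3 SD, cut at about 0.9% in these data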;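 also: 0% = DMSO-only wells and 100% = 3 µM delta7-dafachronic acid wells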
DAX1 inh-2: blocks DAX1 repression of SF-1 activated StAR promoter; HEK293T StAR-luciferase reporter, SF-1/DAX-1 repression relief; hit rate 1.1% among 370,000; AID 652010; inhibition, % at 6.8 µM;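 active = inhibition above the mean over all tested compounds plus 3 SD, cut at about 3.6% in these data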;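 also: 0% = DAX-1 cells with DMSO and 100% = cells lacking DAX-1 with DMSO; higher inhibition means more luminescence from relief of DAX-1 repression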
NR1D1 modulator: Rev-erb alpha (human) modulation; Rev-erbα–FITC-DNA binding, fluorescence polarization, 90 min; activity, % at 10 µM; hit rate 0.79% among 370,000;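 active = activity above about 14%, limit read from the data; passing the limit was not always enough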;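 also: 0% = DMSO wells with 35 nM protein and 100% = DMSO wells with 750 nM protein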
hgDAF-12 ag: agonists of H. glycines DAF-12 nuclear receptor | HEK293 GAL4-hgDAF12 UAS-luciferase reporter, agonist luminescence; normalized to butyrate control | activation, % at 6.8 µM | hit rate 1.8% among 370,000;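 active = activation above a cutoff set at the mean of all screened compounds plus 3 SD, cut at about 10% in these data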;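 also: 0% = DMSO wells and 100% = sodium butyrate wells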
hcDAF12 agonist: activates DAF-12 receptor from parasite H. contortus; activation, % at 6.8 µM; AID 652067; HEK293 hcDAF-12 lit1-tk-luc reporter, luminescence; 0% DMSO, 100% Δ7-dafachronic acid; hit rate 1.4% among 370,000;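 active = activation above the mean of all tested compounds plus 3 SD, cut at about 5.5% in these data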;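 also: 100% = response to 3 µM Δ7-dafachronic acid high control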
* marks the source's active call; other numbers are inactive results; . = no result given.

SMILES | DAX1 inh-1 | ssDAF-12 act | DAX1 inh-2 | NR1D1 modulator | hgDAF-12 ag | hcDAF12 agonist
COc1ccc(CNS(=O)(=O)/C=C/c2ccccc2CNC(=O)OC(C)(C)C)cc1 | . | -2 | -2 | 4 | -2 | -3
Cc1cc(NS(=O)(=O)c2ccc(NC(=O)/C=C/c3ccc(Br)cc3)cc2)no1 | 0 | -1 | 4.5* | -4 | 0 | -1
CCSc1nnc(NC(=O)CC(C)C)s1 | 6.4* | -2 | 1 | -5 | 2 | 1
CSc1nc2ccc(NC(=O)C3=NNC(=O)CC3)cc2s1 | 1 | 0 | 2 | 3 | 7 | 5.6*
COc1ccccc1CCn1cnc(-c2ccccc2F)c1CC(C)C | . | -2 | -3 | 5 | -5 | -4
Cc1cc2[nH]c3c4ccccc4nc(C)c3c2cc1C | 1 | 0 | -1 | 3 | 2 | 4
CCOC(=O)c1ccc(OC)c(OC)c1Cl | 5.8* | -1 | -1 | -1 | 0 | -1
Cc1cc2c(cc1C)-n1nnnc1C(N1CCN(c3ccccn3)CC1)C(c1ccc3c(c1)OCO3)=N2 (stereo not given) | . | 0 | 1 | 5 | 8 | 6.3*
O=C(NC(=S)NNC(=O)c1ccccc1O)c1cccnc1 | 4.3* | 0 | 2 | -1 | 2 | 2
CCOC(=O)c1cnc2c(N=Nc3ccccc3)c(N)nn2c1N | 0 | 0.9* | 2 | 1 | 7 | 1
COC(=O)[C@H](C(C)C)N(CCc1cn(CC2CCCCC2)nn1)S(=O)(=O)c1ccccc1Br | . | -1 | -2 | 3 | -4 | -3
NS(=O)(=O)c1ccc(OCCCN2CCC(C(O)(c3ccccc3)c3ccccc3)CC2)cc1 | . | -2 | 0 | 5 | -2 | -2
COCCN1Cc2cccc(C(=O)Nc3ccc(S(=O)(=O)N4CCCCCC4)cc3)c2C1=O | 0 | 1.5* | 0 | 2 | 0 | -2
Cc1ccc(C(=O)COC(=O)c2ccco2)cc1C | 1 | 1.0* | -1 | -7 | 2 | 0
COc1ccc2c(CC(=O)N3CCc4ccccc43)coc2c1 | 1 | 1 | 3 | 1 | 10 | 5.8*
Cc1ccc(C(=O)Nc2ccc3ccccc3c2)cc1 | -7 | -1 | 0 | 3 | -2 | 3
CC(=O)Nc1sc2c(c1C(N)=O)CCC2 | 0 | -1 | 0 | -6 | 0 | 1
COC(=O)[C@H](C(C)C)N1Cc2nnn(Cc3ccc(C)cc3)c2-c2ccccc2S1(=O)=O | . | 0 | -1 | -1 | 3 | -3
CN1CCN(CC(=O)NN(Cc2ccccc2)c2ccccc2)CC1 | 4.5* | -1 | 0 | -2 | -3 | 0
C(=C\c1ccccc1)/CSc1nc2ncccc2[nH]1 | 4.5* | 0 | 0 | 2 | 5 | 1
O=C1NCCN/C1=C\C(=O)c1ccc(Br)cc1 | . | 0 | 2 | 3 | 11* | 4
COCC(C)NC(=S)Nc1ccccc1[N+](=O)[O-] (stereo not given) | 1 | 2.4* | 0 | 0 | -2 | 4
COc1c(C)cccc1C(=O)Nc1ccc(CN2CCOCC2)cc1 | 4 | -1 | 4 | 0 | 7 | 6.0*
COC(=O)COc1ccc(S(=O)(=O)N2CCCCC2)cc1[N+](=O)[O-] | -1 | -2 | 0 | -2 | -3 | 2
O=C(Nc1ccc(NC(=O)C2CC2)cc1)c1ccco1 | 0 | 0 | 1 | 6 | 11* | 2
SMILES | DAX1 inh-1 | ssDAF-12 act | DAX1 inh-2 | NR1D1 modulator | hgDAF-12 ag | hcDAF12 agonist
COc1ccc(-c2c(C)nc3c(-c4ccc(F)cc4)cnn3c2N)cc1 | 5.2* | 0 | 0 | 6 | 7 | 0
CCOC(=O)c1cn(Cc2ccc(C)cc2)nn1 | -1 | -1 | -1 | -2 | -2 | 5.8*
COc1ccc(CN2CN3Cc4cc(F)ccc4C3CS2(=O)=O)cc1 (stereo not given) | . | -2 | 0 | 7 | 1 | -2
CCC(=O)Nc1ccc(F)c(Cl)c1 | 0 | -1 | -1 | -1 | 0 | -2
COC(=O)Cn1c(=NC(=O)c2sc3ccccc3c2Cl)sc2cc(S(N)(=O)=O)ccc21 | 0 | -2 | 0 | 12 | -1 | -1
O=[N+]([O-])c1ncccc1OCc1ccccc1Br | 0 | -1 | 0 | 0 | 1 | -2
CC1=NN(C(N)=S)C(=O)C1N=Nc1ccc(Cl)cc1 (stereo not given) | 3 | 0 | 1 | 3 | 11* | 5
